# Compounds without any hit were thinned out: in the full panel of roughly 83,000, 20% have a hit.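 Method: cells in 96-well plates; compound added at one concentration; 48 h incubation; percent growth measured; values under 10 scored active.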 Unmarked numbers belong to inactive results. Calls of active or inactive are those of the source.
# Legend:
# Assay in all cases: NCI-60 one-dose screen, 48 h (100 = growth as untreated, 0 = no growth, -100 = all killed)
# Conditions in all cases: 10 µM unless noted
# DU-145 prostate = test system: DU-145 prostate
# K-562 leukemia = test system: K-562 leukemia
# MALME-3M melanoma = test system: MALME-3M melanoma
# MDA-MB-231 breast = test system: MDA-MB-231 breast
# RXF 393 renal = test system: RXF 393 renal
# SF-268 CNS = test system: SF-268 CNS
# SF-295 CNS = test system: SF-295 CNS
# SF-539 CNS = test system: SF-539 CNS
# UACC-257 melanoma = test system: UACC-257 melanoma
# M14 melanoma = test system: M14 melanoma
# HCT-15 colon = test system: HCT-15 colon
# HT29 colon = test system: HT29 colon
# SNB-75 CNS = test system: SNB-75 CNS
# SNB-19 CNS = test system: SNB-19 CNS
# U251 CNS = test system: U251 CNS
# PC-3 prostate = test system: PC-3 prostate
# SK-MEL-5 melanoma = test system: SK-MEL-5 melanoma
# UACC-62 melanoma = test system: UACC-62 melanoma
# LOX IMVI melanoma = test system: LOX IMVI melanoma
# SK-MEL-28 melanoma = test system: SK-MEL-28 melanoma
Structure (SMILES),growth (DU-145 prostate),growth (K-562 leukemia),growth (MALME-3M melanoma),growth (MDA-MB-231 breast),growth (RXF 393 renal),growth (SF-268 CNS),growth (SF-295 CNS),growth (SF-539 CNS),growth (UACC-257 melanoma),growth (M14 melanoma),growth (HCT-15 colon),growth (HT29 colon),growth (SNB-75 CNS),growth (SNB-19 CNS),growth (U251 CNS),growth (PC-3 prostate),growth (SK-MEL-5 melanoma),growth (UACC-62 melanoma),growth (LOX IMVI melanoma),growth (SK-MEL-28 melanoma)
Cc1cc(C)c2c(-c3nnc(N)s3)cc(=O)oc2c1,108%,93%,106%,101%,109%,99.9%,98.7%,90.5%,107%,104%,98.4%,112%,98.8%,99.4%,103%,98.9%,98.5%,89.8%,96.7%,104%
Cc1nn(-c2ccccc2)c(Oc2ccc(Cl)cc2)c1/C=N\N=c1/sc2ccccc2n1C,108%,81%,98.2%,79%,94.2%,79.6%,101%,107%,91.9%,87.4%,77.4%,84.8%,74.4%,99.1%,86.9%,62.3%,93.3%,70.8%,93.3%,110%
COc1cc2c(cc1-c1c(C)noc1C)ncc1nc(C3CCCCC3)n(C3CCC(OC(F)F)CC3)c12 (stereo not given),63%,20.1%,41.7%,35.9%,36.5%,57%,33.9%,47%,40.3%,39.6%,25.3%,19.9%,23.3%,55.8%,25.1%,16.8%,9.79% (active),22.3%,17.8%,46.6%
CNC(=O)c1cc(Oc2ccc3nc(Nc4ccc(Cl)c(C(F)(F)F)c4)ccc3c2)ccn1,75.7%,40.4%,82.9%,77.8%,74.6%,66.5%,66%,84.8%,46.8%,48.2%,41.2%,39.6%,82.7%,77%,56.8%,21.7%,60.5%,47.3%,60.8%,68.6%
C[C@H]1[C@H]2[C@H]3CC[C@@H]4[C@@]5(C)C/C(=C/c6cccnc6)C(=O)C(C)(C)[C@@H]5CC[C@@]4(C)[C@]3(C)CC[C@]23CO[C@]1(C)[C@@H](C(=O)/C=C\c1cccnc1)C3,-28.8% (active),6.51% (active),-33.5% (active),-30.7% (active),-91.8% (active),7.1% (active),6.07% (active),-32.4% (active),13.2%,-20.1% (active),-15.3% (active),26.4%,32.7%,2.48% (active),-68% (active),-3.56% (active),-82.2% (active),-25.6% (active),-85.2% (active),-17.8% (active)
S=C(c1ccc2c(c1)OCO2)N1CCN(c2ccccc2Cl)CC1,105%,108%,72%,98.7%,109%,94%,118%,102%,96.2%,99.3%,96.2%,93.6%,100%,99.4%,95.2%,84.7%,89.6%,89.5%,111%,103%
N#C/C(=C\c1ccc(-c2ccccc2F)o1)c1nc(-c2ccco2)cs1,101%,82.8%,96%,85.8%,109%,101%,98.6%,98.1%,99.7%,94.8%,62.1%,95.5%,60.7%,95.2%,101%,78.4%,84.7%,83.9%,93.7%,104%
O=C(c1ccccc1)c1c(/C=C/c2ccccc2)nc2ccccc2c1/C=C/c1ccc(Br)cc1,105%,97.3%,106%,100%,104%,91.6%,101%,106%,99.8%,96.8%,108%,102%,83.1%,88.9%,95.9%,90.2%,101%,82%,90.6%,108%
COC(=O)c1c2c(c[n+]([O-])c1C)C(=O)C=CC2=O,74.1%,2.05% (active),-97.1% (active),49.9%,57.3%,68.7%,103%,83.5%,-35.1% (active),-64.5% (active),12.4%,106%,125%,79.8%,37.7%,65.8%,72%,0.925% (active),47.3%,49%
O=C(NCCCNc1cc(-c2cn(-c3ccccc3)nc2-c2cccc(O)c2)ccn1)c1ccccc1,49.7%,-4.2% (active),-5.89% (active),-6.57% (active),24%,44.1%,12%,27.3%,-49.2% (active),3.42% (active),1.17% (active),-2.39% (active),23.1%,65.7%,27.9%,27.2%,-37.8% (active),23.6%,17.3%,4.17% (active)
CC1=C([Se]CC(OC(=O)CC[Se]c2ccccc2)C(=O)NCCCCCC(=O)OCc2ccccc2)C(=O)c2ccccc2C1=O (stereo not given),22.1%,39.5%,-31.3% (active),32.3%,35%,4.54% (active),-7.86% (active),15.3%,35.9%,-36.8% (active),50.1%,41.2%,56.2%,31%,12.7%,30.7%,-24.9% (active),41.6%,10.3%,21.7%
C[C@]12CC[C@@H]3c4cc(OC(F)F)c(O)cc4CC[C@H]3[C@@H]1CC[C@@H]2OS(N)(=O)=O,9.56% (active),14.1%,27.1%,50.9%,19.1%,58.3%,12.8%,5.62% (active),71.8%,17.6%,26.6%,19.5%,-8.09% (active),51%,30%,26.7%,0.18% (active),48%,40.4%,57.4%
Cc1cc(NCc2cc(Nc3ccnc4cc(Cl)ccc34)ccc2F)nc(N2CCCC2)n1,10.8%,-46.2% (active),-65.6% (active),-49.1% (active),-65.5% (active),-2.08% (active),-84.4% (active),-68.5% (active),-17.8% (active),-71.3% (active),-60.7% (active),-40.2% (active),-87.3% (active),28.9%,-64.7% (active),17.5%,-94.2% (active),-62.6% (active),-92.8% (active),-69.4% (active)
Oc1c(CN2CCCC2)cc(COCc2ccc(Br)cc2)c2cccnc12,22.7%,8.51% (active),-3.92% (active),5.06% (active),20%,10.8%,13%,-23.5% (active),-29.5% (active),-3.51% (active),-39.6% (active),55%,24.5%,23.2%,-7.1% (active),14.4%,-15.1% (active),-22.4% (active),-14.1% (active),24.2%
COC(=O)[C@]12CC[C@@H](C)[C@H](C)[C@@H]1C1=CC[C@@H]3[C@@]4(C)C(C=O)=C[C@@](C)(COC(=O)/C=C/c5ccccc5)[C@@H]4[C@H](O)C[C@@]3(C)[C@]1(C)CC2,-3.76% (active),9.93% (active),-43.2% (active),0.0701% (active),-40.6% (active),14.7%,1.14% (active),-10.7% (active),-43.2% (active),-43% (active),2.39% (active),-22.9% (active),2.38% (active),49.4%,2.16% (active),12%,-64.4% (active),-29.7% (active),-95.5% (active),-12.5% (active)

# From PubChem BioAssay (NCI)
